The whole screen tested about 410,000 compounds, of which about 18,000 (4.4%) were called active. Not shown: some 7% with an inconclusive outcome. Many of the other results were omitted from the sample, so actives are more common in it than they were. Unmarked numbers belong to inactive results. Cut-off read from the data, not from the text of the source: active = activity change below about -60%; inconclusive = no clear call, values can overlap the other calls; inactive = above about -39%.

The source of these data is PubChem BioAssay AID1259415 (National Center for Advancing Translational Sciences (NCATS), 2018).
% is set by controls: 0 for no effect and ±100 for the full control effect.

The assay in a line: qHTS Assay for inhibitors of the human cytomegalovirus (HCMV). The following applies: HFF cells, HCMV-luciferase reporter, 72 h; at 57.5 µM; stronger effect = lower value. An outline of the steps:
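Luciferase read-out from HCMV-luciferase-infected HFFs (MOI 1 PFU/cell) 72 h post infection at 37C; compounds added after 16 h cell attachment; activity normalized between buffer-only basal and Salinomycin (10uM) inhibitor controls.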
For `CCn1cc(C(=O)N(C)Cc2ccccc2)c(=O)c2cc(S(=O)(=O)N3CCCCCC3)ccc21`, the activity change, negative = inhibition was 4.41%. For `Cn1c(=O)c2c(nc(Oc3ccc(C#N)cc3)n2Cc2ccc(Cl)cc2Cl)n(C)c1=O` the value was -9.46%; for `CCn1c2ccccc2c2cc(NC(=O)COc3ccc(C)cc3C)ccc21`, -8.23%. The result for `COc1ccccc1Nc1nc(N)nc(CSC(=S)N2CCOCC2)n1` reads 37.2%. For `O=C1c2cccc3cccc(c23)N1CN1CCN(c2ccccn2)CC1` the value was 16%; for `O=C(NC1=CC(=O)c2ccccc2C1=O)c1ccccc1`, -66.1% (active); for `COc1ccc(CN2CCOC2=O)cc1OC`, -13.1%.

For `Cn1cnnc1Sc1ccc(CN2CCN(C3CCCC3)C(CCO)C2)o1` (configuration not stated), the activity change, negative = inhibition was -68.7% (active). The result for `CCCCNC(=O)CN1C(=O)NC(Cc2ccccc2)(Cc2ccccc2)C1=O` reads -14.4%; that for `COc1ccc(-n2c(=O)c3sc4ccccc4c3n(CC(=O)Nc3cccc(C)c3)c2=O)cc1`, 11.4%; that for `COC(=O)C1=C(c2ccccc2)c2ccccc2S(=O)(=O)N1CC(=O)Nc1ccccc1C(F)(F)F`, -5.56%. Turning to `CCN(CC)S(=O)(=O)c1ccc(C(=O)N2CCN(C3=NS(=O)(=O)c4ccccc43)CC2)cc1`, the activity change, negative = inhibition was -15.4%. For `CC1CN(C(=O)N2CCC(C(=O)NCc3cccs3)CC2)c2ccccc2O1` (configuration not stated) the value was 8.43%; for `O=C(N/N=C/C=C/c1ccccc1)C1CC1(c1ccccc1)c1ccccc1` (configuration not stated), -22.7%; for `Cc1ccc(Nc2nc3ccccc3nc2-n2nc(C)cc2C)c(Cl)c1`, 2.84%. As for `COc1cc(/C=C/CNC[C@H]2O[C@@H](n3cnc(C(N)=O)n3)[C@H](O)[C@@H]2O)ccc1O`, the activity change, negative = inhibition is -3.95%. The result for `Cn1c(C(=O)NCCCN2CCN(c3cccc(Cl)c3)CC2)cc2c(=O)n(C)c3ccccc3c21` reads -68.6% (active). On to `COC(=O)c1sc2ncccc2c1-n1c(C)ccc1C`, for which the activity change, negative = inhibition was -10.3%.

As for `COc1ccc(/C=C/C(=O)Nc2c(C)nn(C)c2C)cc1COc1ccc(Br)cc1`, the activity change, negative = inhibition is -35.2%. For `Cc1cc(C)nc(-n2ncc3c2CC(c2ccc(C(C)C)cc2)CC3=O)n1` (configuration not stated) the value was -22.8%; for `Cc1cc(-c2ccc(S(=O)(=O)N3CCc4ccccc4C3)s2)on1`, -77.4% (active). For `CN(O)C(=S)c1ccccc1`, the activity change, negative = inhibition was -97.9% (active). For `COc1ccc(N2CCN(c3ccc([N+](=O)[O-])nc3)CC2)cc1` the value was -29.8%; for `Cc1nc(NC(=O)CN(C)S(=O)(=O)c2ccc(Cl)cc2)sc1C`, 12.3%. The result for `Cc1c(-c2nc(-c3ccc4c(c3)OCO4)no2)nnn1-c1ccc(Br)cc1F` reads -0.877%; that for `O=C1C=C(NCCNc2c(F)c(F)c(CO)c(F)c2F)CCC1`, 74.7%; that for `Cc1ccc(-c2cc(-c3coc4ccccc4c3=O)c3c(n2)-c2cc(Cl)ccc2OC3)cc1`, 21.6%. For `CC(C)=CCc1c(O)c(CC=C(C)C)c2occ(-c3ccc(O)cc3)c(=O)c2c1O` the value was -100% (active); for `C=Cn1cc[n+](CC(=O)c2ccc(OC)c(OC)c2)c1`, -10.4%.

With `COc1ccc(CCN2C(=O)N(c3cccc(OC)c3)C(=O)C2CC(=O)Nc2ccccc2)cc1` (configuration not stated), the activity change, negative = inhibition is 30.6%. The result for `CN1CCC(N(C)C(=O)c2ccc(Cl)c(S(=O)(=O)Nc3ccc(Cl)cc3)c2)CC1` reads -3.23%; that for `NC(=O)c1sc2nc3c(c(-c4ccccc4)c2c1N)CCC3`, -93.9% (active); that for `COc1ccccc1C(=O)Nc1c(C(=O)N(C)Cc2ccccc2)sc2nc(C)c(Cl)c(C)c12`, -19.6%. As for `CC(=O)c1nn(-c2ccc(OC(F)(F)F)cc2)nc1Nc1ccccc1`, the activity change, negative = inhibition is -19.8%.

On to `Cc1ccc2nc(-c3ccc(Br)cc3)cn2c1`, for which the activity change, negative = inhibition is -89.7% (active). The result for `c1ccc2c(C[n+]3csc4ccccc43)cccc2c1` reads 91.5%; that for `CC(=O)c1cc(CN2CCC(C(=O)Nc3cccc(-c4cscn4)c3)CC2)cs1`, -30.7%. `CC(C)(C)Oc1ccccc1Nc1nc(NCCO)nc(N2CCCC2)n1`: the activity change, negative = inhibition is 1.45%. As for `CN(C)c1cccc(C(=O)Nc2nc3ccc(S(=O)(=O)NC(C)(C)C)cc3s2)c1`, the activity change, negative = inhibition was -29.3%. With `CCN1CCN(C(=O)CN(C)S(=O)(=O)c2ccc3ccccc3c2)CC1`, the activity change, negative = inhibition is -9.61%. The result for `Cc1ccc(CCNC(=O)c2ccc(CNS(=O)(=O)c3ccc(C)cc3)cc2)cc1` reads -11.4%; that for `CCOC(=O)C1=NN(c2ccc(Cl)cc2)/C(=C/C2=NCCc3cc(OC)c(OC)cc32)S1`, 27.1%.

On to `Cc1cc2oc(C(=O)N(Cc3ccc(Cl)cc3)Cc3ccco3)c(C)c2cc1Cl`, for which the activity change, negative = inhibition was -14.8%.

Take `Cc1ccc(/C=C(\C#N)C(=O)Nc2cc(C)ccc2C)cc1`: the activity change, negative = inhibition was -15.9%. For `O=C(Nc1ccc(Br)cc1)c1cc2nc(-c3ccccc3)cc(-c3ccccc3)n2n1` the value was 22.2%. For `COC(=O)CC1Oc2ccccc2-n2cc(-c3ccccc3)nc21` (configuration not stated) the value was -14.2%; for `Cc1cc([N+](=O)[O-])nn1CC(=O)Nc1ccc(Cc2ccncc2)cc1`, -63.5% (active); for `CCOC(=O)c1sc(-c2cccc([N+](=O)[O-])c2)cc1N`, 0.0939%. The result for `CCc1nn(CCCC(=O)NCc2ccccc2OC)c(=O)c2cc3occc3n12` reads 0.686%. `C=CCOc1c(CNn2cn[nH]c2=S)cccc1OC`: the activity change, negative = inhibition was -4.48%. The result for `COc1ccc(OC)c(NC(=O)C2(C)CCN2C(=O)Cc2ccccc2)c1` (configuration not stated) reads -33.9%; that for `O=C(Cn1c(-c2cccs2)cc2ccccc21)NCCc1ccc(Cl)cc1`, -112% (active).

For the compound `Cc1ccccc1S(=O)(=O)N[C@H]1CC[C@@]23CCCN2C(=O)CCC[C@H]3[C@H]1C`, the activity change, negative = inhibition was -19.4%.

Take `Cn1nccc1C(=O)NC1CCCc2c1cnn2-c1ccccc1F` (configuration not stated): the activity change, negative = inhibition was -80% (active). The result for `O=C(CSc1nc(=O)n2ccccc2n1)Nc1ccc2c(c1)OCCO2` reads -0.0406%; that for `CSc1ccccc1NC(=O)CN(C)CC(=O)Nc1ccc(Cl)cc1[N+](=O)[O-]`, -26.6%; that for `COc1cc(OC)cc(C2=Cc3ccccc3C(CC(=O)c3ccco3)N2c2ccc(-c3cnc(OC)nc3)cc2)c1` (configuration not stated), 18.6%. For `O=C(COC(=O)CNC(=O)C1CCCCC1)NCc1ccccc1` the value was 69.4%; for `CN1CCN(c2oc(-c3ccc(COc4ccc(Cl)cc4)o3)nc2C#N)CC1`, -31.4%; for `COCCNC(=O)c1cc(-c2cccc(Cl)c2)on1`, -70.5% (active). The result for `COc1ccc(-c2nc3ccc(C(=O)NCc4ccc(C)cc4)cc3nc2-c2ccc(OC)cc2)cc1` reads 13.2%; that for `O=C(NCCc1ccccn1)c1cc(C(=O)C2CCCCC2)c[nH]1`, 24.3%; that for `O=C(c1ccccc1F)N1CCC(c2nc3c(nnn3Cc3cccc(F)c3)c(=O)[nH]2)CC1`, 67.9%.

In the case of `COc1ccc(C(=O)COC(=O)CCCC(=O)Nc2cc(C(F)(F)F)ccc2Cl)cc1`, the activity change, negative = inhibition is -1.47%. For `CCOC(=O)c1c(S(=O)(=O)N2CCCC(C(=O)NCc3cccc(C)c3)C2)c(C)n(C)c1C` (configuration not stated) the value was -0.309%; for `COC1=CC=C2[C@H]3Cc4ccc(OC)c5c4[C@@]2(CCN3C)C1O5` (some centres not stated), 23.5%; for `O=[N+]([O-])c1cnc2ccc3ccccc3c2c1`, -96.3% (active). For `O=C(NC1CCN(Cc2ccccc2)CC1)c1ccc(Cn2c(=O)c3ccccc3n(Cc3cccc(F)c3)c2=O)cc1` the value was -15.8%; for `COc1ccc(NC(=O)c2ccc3nc(CCc4ccccc4)oc3c2)c(OC)c1`, 15.1%. The result for `Cc1ccccc1Cn1nc(C)c(NC(=O)C(F)(F)F)c1C` reads -69.7% (active); that for `COc1ccnc(Oc2ccccc2)c1-c1ncn[nH]1`, -36.6%. `CCOC(=O)C1CCCN(C(=O)c2ccc(N(C)C)cc2)CC1` (configuration not stated): the activity change, negative = inhibition was 14.9%. The result for `CCOC(=O)c1oc2ccc(S(=O)(=O)n3nc(-c4ccccc4OC)cc3N)cc2c1C` reads 0.413%. For `COc1cc(OC)cc(-c2nc3nc(C)c(CCC(=O)Nc4ccccc4)c(C)n3n2)c1` the value was 4.64%. `O=C(O)c1ccc(Nc2nc(-c3ccccc3)c3cc(Br)ccc3n2)cc1`: the activity change, negative = inhibition is 27.8%. The result for `CSc1ccccc1-c1nnc(NC(=O)c2ccc3c(c2)OCCO3)o1` reads 21.3%; that for `COc1ccc(-n2nc3c(c2NC(=O)c2ccc(N4C(=O)CCC4=O)cc2)CSC3)cc1`, 0%; that for `CCOc1ccccc1N(CC)C(=O)c1cc2ccc3cccnc3c2[nH]1`, 36.8%. As to `COCCCNC(=O)/C(C#N)=C/c1c(N2CCCCCC2)nc2ccccn2c1=O`, the activity change, negative = inhibition is -37.9%. For `CC(C)(Oc1ccc(C2CC2(Cl)Cl)cc1)C(=O)O` (configuration not stated) the value was -0.36%. The result for `COc1cccc(OC)c1C(=O)OCC(=O)/C(C#N)=C(\C)N` reads -27.5%; that for `COC(=O)c1cc(S(=O)(=O)N2CCN(c3cc(Cl)ccc3C)CC2)c[nH]1`, -37%; that for `Cc1cc(C)c(-c2n[nH]c3c2C(c2ccccc2F)N(CCO)C3=O)c(O)c1` (configuration not stated), 25.7%.

On to `CCc1ccc(CNCc2c(C(=O)O)n(Cc3ccc(F)cc3Cl)c3cc(OC)ccc23)cc1`, for which the activity change, negative = inhibition is 15.2%. For `O=C(Nc1cc2c3c(c1)C1CCCC1CN3CC1CCCC21)c1ccc([N+](=O)[O-])cc1` (configuration not stated) the value was -31.6%; for `Cc1ccccc1Nc1scc(-c2ccc(Br)cc2)[n+]1-c1ccccc1C`, -68.6% (active). For `Clc1ccc(Cn2ncc3c(NCc4cccnc4)ncnc32)cc1` the value was -72.2% (active).
